Source: PubChem
GC-A act: GC-A stimulated cGMP production enhancers – HEK293 GC-A cells, cGMP TR-FRET, EC30 ANP, primary screen; Atrial natriuretic peptide receptor 1 (Homo sapiens), P16066; 0% at EC30 ANP, 100% saturating ANP; activation, % at 10 µM; hit rate 0.14% among 370,000; in the data active = activation above about 40%
Neddyl block: inhibitors of cullin neddylation, primary screen, biochemical, TR-FRET, uHTS, NAE and Ubc12. hit rate 0.58% among 360,000. inhibition, % at 25 µM; in the data active = inhibition above about 36%
NadD block: inhibitors of S. aureus NadD, primary screen, biochemical, colorimetric, uHTS. Nicotinate-nucleotide adenylyltransferase NadD (Staphylococcus aureus N315). purified NadD enzyme, colorimetric absorbance read-out. inhibition, % at 20 µM. hit rate 0.78% among 360,000. AID 602399, 2012; in the data active = inhibition above about 26%
GC-B act: human GC-B receptor activators, primary screen, HEK293 GC-B cells, cGMP TR-FRET, EC30 CNP | Atrial natriuretic peptide receptor 2 (Homo sapiens), P20594 | 0% at EC30 CNP, 100% saturating CNP | activation, % at 10 µM | hit rate 0.11% among 370,000 | AID 1920062, 2024;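 active = activation at 10 µM reaching about 35% in either raw or pattern-adjusted values, limit read from the data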
Target sequence (P20594 whole entry, looked up): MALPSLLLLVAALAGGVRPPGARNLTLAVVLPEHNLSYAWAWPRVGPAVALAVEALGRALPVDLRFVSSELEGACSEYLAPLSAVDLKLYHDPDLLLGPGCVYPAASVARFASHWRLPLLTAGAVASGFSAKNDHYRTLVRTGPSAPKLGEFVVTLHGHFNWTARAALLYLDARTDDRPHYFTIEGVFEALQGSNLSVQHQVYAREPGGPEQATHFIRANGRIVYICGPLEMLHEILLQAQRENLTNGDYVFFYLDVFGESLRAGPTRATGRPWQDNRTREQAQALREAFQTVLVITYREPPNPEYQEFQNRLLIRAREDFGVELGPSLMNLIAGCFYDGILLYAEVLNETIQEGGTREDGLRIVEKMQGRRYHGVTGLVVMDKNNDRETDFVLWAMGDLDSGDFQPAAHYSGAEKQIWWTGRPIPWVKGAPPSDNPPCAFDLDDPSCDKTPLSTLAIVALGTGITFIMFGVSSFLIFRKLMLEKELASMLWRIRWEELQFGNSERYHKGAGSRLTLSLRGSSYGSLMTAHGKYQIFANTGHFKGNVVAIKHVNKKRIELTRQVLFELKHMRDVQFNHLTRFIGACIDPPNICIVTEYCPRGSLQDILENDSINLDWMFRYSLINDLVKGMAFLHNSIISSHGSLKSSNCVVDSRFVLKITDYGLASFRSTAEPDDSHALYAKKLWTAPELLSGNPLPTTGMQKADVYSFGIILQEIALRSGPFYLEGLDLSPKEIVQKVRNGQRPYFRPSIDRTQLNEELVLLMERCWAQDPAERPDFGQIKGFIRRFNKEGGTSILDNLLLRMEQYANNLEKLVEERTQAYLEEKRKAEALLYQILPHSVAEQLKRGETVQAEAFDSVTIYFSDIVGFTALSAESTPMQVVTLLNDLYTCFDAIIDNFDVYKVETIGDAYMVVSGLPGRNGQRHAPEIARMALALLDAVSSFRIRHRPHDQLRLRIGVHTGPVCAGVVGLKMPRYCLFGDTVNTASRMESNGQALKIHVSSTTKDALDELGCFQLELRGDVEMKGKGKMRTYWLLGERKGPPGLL
Hits are given with their value; i = inactive; nt = no result shown. Sampled rows, rich in hits. Any-hit rate of the full collection: about 1.5%.

SMILES	GC-A act	Neddyl block	NadD block	GC-B act
CC1CCN(c2ccc(C(=O)O)cc2NS(=O)(=O)c2ccccc2[N+](=O)[O-])CC1	i	nt	nt	i
Cc1ccc(C(=O)Nc2sc3c(c2C(=O)O)CCC(C)C3)o1 (configuration not stated)	i	53	i	i
COc1ccc(-n2c(C)cc(-c3csc(N)n3)c2C)cc1	i	i	33	i
O=C(NN=Cc1ccc2c(c1)OCO2)NN=Cc1ccc2c(c1)OCO2	i	i	i	i
Cn1c(N)c(C(=O)COC(=O)c2cc(S(=O)(=O)N3CCOCC3)ccc2F)c(=O)n(C)c1=O	i	i	i	37
NC(=O)C1(Nc2ccc(-c3ccc(Br)cc3)cc2)CCCC1	52	i	i	i
COc1ccc(OC)c(NC(=S)NCc2ccc(S(N)(=O)=O)cc2)c1	i	i	i	i
COC(=O)c1cc(-c2ccc(Cl)s2)c(=O)n2c1CCC2	i	nt	nt	i
CCOC(=O)c1cnc2c(c(C)nn2C)c1Oc1cc(Cl)cc(Cl)c1	i	i	i	i
CCN=C1S/C(=C\c2ccc(Sc3ccc(Cl)cc3)o2)C(=O)N1CC	i	39.2	i	i
CCN1/C(=C/C=C/c2oc3ccc(-c4ccccc4)cc3[n+]2CC)Oc2ccc(-c3ccccc3)cc21	i	i	44	i
Oc1ccc(-c2nc3cnccn3c2Nc2ccc3c(c2)OCCO3)cc1	41	i	i	i
C=CCN1[C@@H](C)[C@H](c2ccccc2)Oc2cccc(N3CCCC3)c2S1(=O)=O	i	nt	nt	i
Cc1ccc(/C=C2\SC(N3CCN(C(c4ccccc4)c4ccccc4)CC3)=NC2=O)o1	i	i	59	i
CCN(CC)CCOC(=O)c1ccc(N/C=C(/C#N)c2nc(-c3ccc4c(c3)OCO4)cs2)cc1	i	i	i	i
COC(=O)c1ccc2nc(-c3ccc(C)cc3)c(Cc3ccccc3)n2c1	i	nt	nt	39
Cc1c2cc(O)c(=O)cc-2oc2cc(O)c(O)cc12	i	i	52	i
Cc1ccc(S(=O)(=O)N2CCCC2C(c2ccccc2O)c2cn(C)c3ccccc23)cc1 (configuration not stated)	i	nt	nt	i
COC(=O)c1ccc2nc(-c3ccc(C)cc3)c(Cc3cccc(F)c3)n2c1	i	nt	i	46
Cc1ccnc(NS(=O)(=O)c2cccs2)c1	i	i	i	i
Cc1ccccc1Cn1nc(C)c(NC(=O)c2cc(-c3ccco3)on2)c1C	i	i	i	i
N#Cc1ccc(-c2nc3ccc(Br)cn3c2Cc2ccccc2)cc1	i	i	i	35
C=CCN1C(=O)C(O)(CC(=O)c2ccc(-n3cccc3)cc2)c2ccccc21 (configuration not stated)	nt	i	27	nt
COc1cccc(-c2ccc(C#N)c(=O)[nH]2)c1	i	58.6	i	i
N#Cc1ncc(-c2ccc3c(c2)OCCOCCOCCOCCOCCO3)nc1C#N	i	i	i	i
SMILES	GC-A act	Neddyl block	NadD block	GC-B act
Cc1ccc(C(=O)O)cc1-c1ccc(/C=C2\SC(=O)N(CC(=O)Nc3ccccc3)C2=O)o1	i	i	34	i
Cn1c(/C=C/c2ccc(Br)cc2)c([N+](=O)[O-])c(=O)n(C)c1=O	i	i	i	i
COc1ccc(OC)c(C=NNC(=O)c2ccccc2NS(=O)(=O)c2cccs2)c1	i	34.3	i	i
C#CCOCCOCCOCCNc1nc(N2CCN(C(=O)CCCCCCCCCCNC(=O)[C@H](CCCCN)n3cc(C)nn3)CC2)nc(N2CCN(C(=O)CCCCCCCCCCNC(=O)[C@@H]([C@H](C)CC)n3cc(CCCCCN)nn3)CC2)n1	nt	i	51.3	nt
COCc1[nH]nc2c1C(c1ccc(C)cc1)N(Cc1ccccc1)C2=O (configuration not stated)	i	nt	nt	i
COC(=O)[C@]12C[C@H](CC(=O)NCc3ccccc3)C(=O)N(Cc3ccccc3)C1=C[C@H](C1CCCC1)O[C@@H]2C	i	nt	nt	i
COc1ccc(S(=O)(=O)N(C)C[C@H]2OCCCC[C@@H](C)Oc3ccc(NC(=O)CCC(F)(F)F)cc3C(=O)N([C@H](C)CO)C[C@@H]2C)cc1	i	i	i	i
COc1cc(O)c(C(CC(=O)N2CC(C)OC(C)C2)c2ccc3c(c2)OCO3)c(OC)c1 (configuration not stated)	i	nt	nt	i
O=C1c2ccccc2C(Nc2ccc3c(c2)OCO3)N1Cc1ccc2c(c1)OCO2 (configuration not stated)	59	i	i	i
Cc1cccc2cc(C#N)c(N3CCN(C)CC3)nc12	i	i	i	i
Cc1cccc(-n2c(SCC(=O)O)nc3sc4c(c3c2=O)CCCC4)c1	i	i	i	45
COc1ccc(-c2nc3ccccc3n2Cc2ccccc2)cc1	i	i	i	39
Cc1ccc(N=C2NC(=O)/C(=C/C=C/c3ccco3)S2)cc1	i	i	34	i
O=C1OCCC1Sc1nc2ccccc2s1 (configuration not stated)	i	i	i	i
Nc1c(C(=O)N/N=C/c2ccc(F)cc2)oc2nc(-c3ccccc3)cc(-c3ccco3)c12	i	i	i	i
CCOC(=O)CSc1nc2c(sc3ccc([N+](=O)[O-])cc32)c(=O)n1Cc1ccco1	48	i	i	50
OC(c1ccccc1)(c1ccccc1)C1CCN(CCCOc2cccc(C(F)(F)F)c2)CC1	i	nt	nt	i
S=C(Nc1ccc(Br)cc1)OCCN1CCCC12CCC(c1ccccc1)CC2 (configuration not stated)	i	nt	nt	i
CCN1/C(=C/C=C/c2sc3ccccc3[n+]2CC)Sc2ccccc21	nt	i	i	nt
CCn1nc([N+](=O)[O-])c2c(-c3nc4ccccc4o3)c(N)n(CCCOC)c2c1=O	46.3	i	i	i
COc1ccc(C(=O)Cn2c(C(C)=O)nc3ccccc32)cc1	i	i	i	i
CCn1cnc2c1c(=O)n(CC(=O)OC)c(=O)n2Cc1ccccc1	i	i	i	i
Cc1cc(-c2csc(N)n2)c(C)n1-c1ccc(Cl)c(Cl)c1	i	i	36	i
CC(C)CNC(=O)OCc1cn(Cc2cccc(F)c2)nn1	i	nt	nt	i
CC(=Nc1ccccc1)c1sc2ccccc2c1O	i	44	i	i
SMILES	GC-A act	Neddyl block	NadD block	GC-B act
CC(=O)c1cc(-c2ccccc2)n(CC(=O)NCc2ccccc2Cl)c1C	i	nt	nt	i
COc1cccc(-c2c(C(=O)N/N=C(\C)c3ccco3)nnn2-c2nonc2N)c1	i	i	i	i
CCC[C@H]1[C@@H](NC(=O)C2CCOC2)CC[C@@]23CCCN2C(=O)CCC[C@@H]13 (some centres not stated)	i	nt	nt	i
CC(=O)Nc1ccc2c(COC(=O)[C@H](C)N3C(=O)C4CCCCC4C3=O)cc(=O)oc2c1 (some centres not stated)	i	nt	i	i
CCCCNC(=O)C[C@H]1C[C@@]2(C(=O)OC)C(=C[C@H](COCc3ccccc3)O[C@@H]2C)N(Cc2ccco2)C1=O	i	nt	nt	i
Cc1cc(O)c2c(c1O)C(=O)[C@]13C(=C2O)C(=O)[C@@H]2[C@@H](O)[C@H]1[C@@H]1[C@H](O)[C@H]3C(=O)C3=C(O)c4c(O)cc(C)c(O)c4C(=O)[C@]312	nt	i	32	nt
Oc1c(C(Nc2nc3ccccc3s2)c2ccco2)ccc2cccnc12 (configuration not stated)	i	i	34.6	i
C=CC[n+]1ccn(-c2nc3ccccc3nc2[N-]S(=O)(=O)c2cccs2)c1	i	46	i	i
CC(C)COc1ccc(-c2csc(N3CCC(C(N)=O)CC3)n2)cc1	i	nt	nt	i
O=C(NC(=S)Nc1nc(-c2cccc([N+](=O)[O-])c2)cs1)c1ccccc1Cl	i	i	i	i
CCc1cc2c(nc1CC)CCCN2S(=O)(=O)c1ccc(C(F)(F)F)cc1	i	nt	nt	i
